Data taken from ChEMBL document CHEMBL1157539, “Thousands of chemical starting points for antimalarial lead identification” (Nature, 2010).

How the values were obtained:
Assay type in all cases: functional
Plasmodium falciparum [1] = assay: GSK_TCMDC: Inhibition of Plasmodium falciparum 3D7 in whole red blood cells, using parasite LDH activity as an index of growth. Test compounds present at 2uM
Plasmodium falciparum [2] = assay: GSK_TCMDC: Inhibition of Plasmodium falciparum Dd2 in whole red blood cells, using parasite LDH activity as an index of growth. Test compounds present at 2uM
HepG2 = assay: GSK_TCMDC: Percent inhibition of human HepG2 cell line. Test compounds present at 10uM.

| Compound | Inhibition (Plasmodium falciparum [1]) | Inhibition (Plasmodium falciparum [2]) | Inhibition (HepG2) |
| --- | --- | --- | --- |
| O=C(NCc1ccc(Cl)c(Cl)c1)c1ccc(C2CCN(Cc3ccc4[nH]cnc4c3)CC2)cc1 | 100% | 31% | 1% |
| COc1ccc(C2CC(=O)C3=C(C2)NC(C)=C(C(=O)OC2CCCC2)C3c2cccc(O)c2)cc1OC (stereo not drawn) | 100% | 98% | 8% |
| COc1ccc2nccc(N3C[C@H]4C[C@@H]3CN4CCNCc3ccc4c(n3)NC(=O)CS4)c2n1.Cl | 99% | 0% | 21% |
| COc1ccc(CON2C(=N)N=C(N)NC2(C)C)cc1OC.Cl | 96% | 97% | 68% |
| COC(=O)c1ccc(CCC(C)NCC(O)c2cccc(Cl)c2)cc1.Cl (stereo not drawn) | 100% | 94% | 0% |
| CN1Cc2cc(NC(=O)/C=C/c3ccccc3Cl)ccc2C(C)(C)C1.Cl | 99% | 96% | 12% |
| O=C(NCCCCN1CCC(c2ccc(C(F)(F)F)cc2C(F)(F)F)CC1)c1ccc(NC(=O)c2ccc(Cl)cc2)cc1 | 99% | 59% | 4% |
| Cl.N#Cc1ccc2c(c1)CCN(CCC1CCC(NC(=O)/C=C/c3c[nH]c4c(Br)cccc34)CC1)CC2 (stereo not drawn) | 100% | 65% | 32% |
| O=c1nc(C=Cc2ccc(Br)cc2)oc2ccccc12 | 97% | 66% | 0% |
| C=CCN(C(=O)c1ccc(Cl)c([N+](=O)[O-])c1)c1nc(-c2ccccc2)cs1 | 100% | 99% | 0% |
| CN1CCN(CCCN(Cc2cccc(-c3ccc(CNC4CCCC4)cc3)c2)C(=O)CCC2CCCC2)CC1.O=C(O)C(F)(F)F | 97% | 84% | 16% |
